Activity calls are given as the source filed them.
Columns and labels:
[1] = system: PRMT1 (protein arginine N-methyltransferase 1); assay: PRMT1 binders on small-molecule microarrays, primary screen, biochemical, small-molecule microarray, 635 nm fluorescence (AID 1088); conditions: small-molecule microarray binding, higher = more signal;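 note: binding of Prmt1 protein to compounds spotted on small-molecule microarray slides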
[2] = yeast growth modulation, basal conditions, primary screen, YJM789 clinical isolate, OD600, 24 h (AID 1089);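 note: growth of clinical yeast isolate S. cerevisiae YJM 789 seeded 1000 cells per well; test concentration not given here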; conditions: S. cerevisiae YJM789 growth, higher = more signal, called active from +8 up or from −8 down
[3] = fission yeast growth modulation, primary screen, strain 972, OD600, 24 h, no modulator (AID 1090);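 note: basal condition with compound alone and no growth modifier present; test concentration not given here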; conditions: S. pombe 972 growth, higher = more signal, called active from +8 up or from −8 down
[4] = S. cerevisiae growth modulation with rapamycin, primary screen, strain BY4716, OD600, 96 h (AID 1091); conditions: higher = more signal, called active from +8 up or from −8 down; note: test concentration not given here
[5] = target: Torsin-1A-interacting protein 2 (Homo sapiens) (UniProt Q8NFQ8); assay: LULL1 binders on small-molecule microarray, primary screen, cell lysate, human LULL1 lysate, 635/667 nm fluorescence (AID 1092); conditions: hLULL1 lysate binding, 635 nm fluorescence, higher = more signal;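 note: probe is lysate of COS7 cells overexpressing human LULL1; score merges per-feature 667 nm fluorescence with signal-to-noise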
[6] = E. coli growth modulation, two-sided OD650, primary screen, E. coli filamentation project, strain DRC41, 24 h (AID 1093); conditions: OD650, 24 h, higher = more signal, called active from +8 up or from −8 down;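 note: MC1000 strain lacking acrAB efflux and sulA so SOS filamentation is blocked; test concentration not given here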
[7] = small-molecule microarray binders of probe aLefty2, primary screen, biochemical, biotinylated probe, 635/667 nm fluorescence (AID 1094); conditions: higher = more signal;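 note: score merges spot fluorescence near 667 nm with spot signal-to-noise ratio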
[8] = system: Noggin (protein binding on small-molecule microarray); assay: Noggin binders on small-molecule microarray, primary screen, biochemical, 635/667 nm fluorescence (AID 1095); conditions: 635 nm fluorescence, higher = more signal;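 note: score merges 667 nm feature fluorescence with signal to noise over triplicate slides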
[9] = target: Neurogenic locus notch homolog protein 3 (Homo sapiens) (UniProt Q9UM47); assay: NOTCH3 binders on small-molecule microarray, primary screen, biochemical, 635/667 nm fluorescence (AID 1096); conditions: NOTCH3 binding, 635 nm fluorescence, higher = more signal
[10] = small-molecule microarray binders of probe aEGFR, primary screen, biochemical, biotinylated probe, 635/667 nm fluorescence (AID 1097); conditions: higher = more signal;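 note: probe is a biotinylated anti-EGFR antibody binding compounds printed on slides; score combines fluorescence near 667 nm and signal to noise of each spot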
[11] = system: Plasmodium falciparum Sir2 (PF13_0152, Sir2A); assay: pfSir2 binders on small-molecule microarrays, primary screen, biochemical, small-molecule microarray, 635 nm fluorescence (AID 1098); conditions: small-molecule microarray binding, fluorescence 635 nm; higher = more signal;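 note: score merges spot fluorescence intensity with its signal-to-noise ratio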
[12] = small-molecule microarray binders of probe aDKK1, primary screen, biochemical, biotinylated probe, 635/667 nm fluorescence (AID 1099); conditions: higher = more signal;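 note: score merges 667nm spot fluorescence with signal to noise across triplicate slides; reference of the scale not given here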
[13] = small-molecule microarray binders of probe aCHRDL2, primary screen, biochemical, biotinylated probe, 635/667 nm fluorescence (AID 1100); conditions: higher = more signal
[14] = splicing luciferase reporter signal modulators, primary screen, spliceosome inhibition project, cell-based, HEK293, splice +/- reporter (AID 1101); conditions: luminescence, 24 h, higher = more signal, called active from +8 up or from −8 down;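 note: HEK293 cells carrying a splicing-competent luciferase reporter gene; test concentration not given here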
[15] = target: Fibroblast growth factor 10 (Homo sapiens) (UniProt O15520); assay: FGF10 binders on small-molecule microarrays, primary screen, biochemical, small-molecule microarray, 635 nm fluorescence (AID 1102); conditions: FGF10 binding, fluorescence 635 nm, higher = more signal
[16] = system: glycogen synthase kinase-3 (GSK3A per assay name; protocol says GSK3B); assay: GSK3 binders on small-molecule microarrays, primary screen, biochemical, small-molecule microarray, 635 nm fluorescence, GSK3A (AID 1103); conditions: small-molecule microarray binding, fluorescence 635 nm; higher = more signal; note: the record names both GSK3A and GSK3B
[17] = target: Epidermal growth factor receptor (Homo sapiens) (UniProt P00533); assay: EGFR binders on small-molecule microarrays, primary screen, biochemical, small-molecule microarray, 635 nm fluorescence (AID 1104); conditions: EGFR binding, higher = more signal;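 note: score merges 667 nm emission intensity with spot signal to noise over triplicate slides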
[18] = target: Follistatin-related protein 3 (Homo sapiens) (UniProt O95633); assay: FSTL3 binders on small-molecule microarrays, primary screen, biochemical, small-molecule microarray, 635 nm fluorescence (AID 1105); conditions: FSTL3 binding, higher = more signal;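 note: score merges emission near 667 nm and signal to noise per printed spot across three slides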
[19] = target: Dickkopf-related protein 1 (Homo sapiens) (UniProt O94907); assay: DKK1 binders on small-molecule microarrays, primary screen, biochemical, small-molecule microarray, 635 nm fluorescence scan (AID 1106); conditions: DKK1 binding, higher = more signal;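 note: score merges emission near 667 nm with signal to noise over three replicate slides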
[20] = system: Inhibin beta A chain (activin A); assay: INHBA (activin A) binders on microarrays, primary screen, biochemical, small-molecule microarray, 635 nm fluorescence scan (AID 1107); conditions: small-molecule microarray binding, higher = more signal;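 note: mouse activin A protein probed at 4.33 µg/mL on printed slides; score merges bound-protein fluorescence near 667 nm with spot signal-to-noise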

Follistatin-related protein 3 (Homo sapiens), sequence (O95633 whole entry, looked up): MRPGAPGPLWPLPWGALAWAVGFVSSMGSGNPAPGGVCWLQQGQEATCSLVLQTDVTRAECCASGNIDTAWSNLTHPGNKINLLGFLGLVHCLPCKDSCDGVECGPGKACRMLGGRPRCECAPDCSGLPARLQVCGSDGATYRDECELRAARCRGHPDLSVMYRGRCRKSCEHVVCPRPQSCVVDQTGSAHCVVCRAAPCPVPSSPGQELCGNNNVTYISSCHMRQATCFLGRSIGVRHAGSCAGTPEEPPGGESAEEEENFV
Fibroblast growth factor 10 (Homo sapiens), sequence (O15520 whole entry, looked up): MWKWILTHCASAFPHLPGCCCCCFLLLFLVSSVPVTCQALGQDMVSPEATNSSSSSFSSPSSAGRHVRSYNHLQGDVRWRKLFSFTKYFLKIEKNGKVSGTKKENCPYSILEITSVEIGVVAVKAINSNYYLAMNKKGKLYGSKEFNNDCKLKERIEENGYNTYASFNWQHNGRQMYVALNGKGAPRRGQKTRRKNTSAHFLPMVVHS
Torsin-1A-interacting protein 2 (Homo sapiens), sequence (Q8NFQ8 whole entry, looked up): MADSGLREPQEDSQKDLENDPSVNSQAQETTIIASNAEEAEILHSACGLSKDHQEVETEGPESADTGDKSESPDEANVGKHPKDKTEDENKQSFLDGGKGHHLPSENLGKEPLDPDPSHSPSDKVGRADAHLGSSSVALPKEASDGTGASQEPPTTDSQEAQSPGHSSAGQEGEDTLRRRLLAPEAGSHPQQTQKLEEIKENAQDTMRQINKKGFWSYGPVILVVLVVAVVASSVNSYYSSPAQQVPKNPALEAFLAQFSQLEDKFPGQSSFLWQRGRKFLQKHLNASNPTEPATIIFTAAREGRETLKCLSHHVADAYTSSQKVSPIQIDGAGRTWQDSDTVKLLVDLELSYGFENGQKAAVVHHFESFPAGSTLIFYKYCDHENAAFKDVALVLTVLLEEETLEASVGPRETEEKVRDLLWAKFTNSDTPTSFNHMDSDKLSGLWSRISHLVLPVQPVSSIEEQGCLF
Epidermal growth factor receptor (Homo sapiens), sequence (P00533 whole entry, looked up): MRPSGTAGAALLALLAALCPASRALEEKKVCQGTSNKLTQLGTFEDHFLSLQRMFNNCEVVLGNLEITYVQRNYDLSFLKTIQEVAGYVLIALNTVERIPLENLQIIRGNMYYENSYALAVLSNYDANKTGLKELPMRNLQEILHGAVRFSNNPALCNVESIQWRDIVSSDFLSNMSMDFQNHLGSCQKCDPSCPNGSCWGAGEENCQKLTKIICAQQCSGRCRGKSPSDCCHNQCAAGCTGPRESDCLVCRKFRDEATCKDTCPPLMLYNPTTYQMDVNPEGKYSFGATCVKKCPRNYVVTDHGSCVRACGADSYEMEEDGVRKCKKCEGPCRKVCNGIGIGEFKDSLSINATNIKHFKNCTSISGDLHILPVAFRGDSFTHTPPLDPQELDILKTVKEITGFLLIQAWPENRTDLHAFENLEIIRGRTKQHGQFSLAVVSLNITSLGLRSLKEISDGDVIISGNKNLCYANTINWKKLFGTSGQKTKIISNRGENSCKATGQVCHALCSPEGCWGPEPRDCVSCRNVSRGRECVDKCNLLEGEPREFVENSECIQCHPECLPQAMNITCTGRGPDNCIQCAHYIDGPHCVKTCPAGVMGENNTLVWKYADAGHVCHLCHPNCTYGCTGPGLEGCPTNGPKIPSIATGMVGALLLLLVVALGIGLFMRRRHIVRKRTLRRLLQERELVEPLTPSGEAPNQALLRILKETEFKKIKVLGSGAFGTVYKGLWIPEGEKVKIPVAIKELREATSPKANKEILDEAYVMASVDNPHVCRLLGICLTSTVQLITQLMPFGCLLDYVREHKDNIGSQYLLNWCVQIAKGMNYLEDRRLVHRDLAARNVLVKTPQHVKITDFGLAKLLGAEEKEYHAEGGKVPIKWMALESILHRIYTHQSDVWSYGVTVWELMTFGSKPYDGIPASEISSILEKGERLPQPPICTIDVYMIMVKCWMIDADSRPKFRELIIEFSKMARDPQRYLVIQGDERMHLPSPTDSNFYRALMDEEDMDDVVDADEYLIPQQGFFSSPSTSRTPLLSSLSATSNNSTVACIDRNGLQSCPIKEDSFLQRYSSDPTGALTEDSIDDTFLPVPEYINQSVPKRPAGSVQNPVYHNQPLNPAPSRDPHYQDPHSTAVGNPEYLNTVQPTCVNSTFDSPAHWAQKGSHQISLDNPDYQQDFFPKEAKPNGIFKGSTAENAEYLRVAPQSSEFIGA
Neurogenic locus notch homolog protein 3 (Homo sapiens), sequence (Q9UM47 whole entry, looked up): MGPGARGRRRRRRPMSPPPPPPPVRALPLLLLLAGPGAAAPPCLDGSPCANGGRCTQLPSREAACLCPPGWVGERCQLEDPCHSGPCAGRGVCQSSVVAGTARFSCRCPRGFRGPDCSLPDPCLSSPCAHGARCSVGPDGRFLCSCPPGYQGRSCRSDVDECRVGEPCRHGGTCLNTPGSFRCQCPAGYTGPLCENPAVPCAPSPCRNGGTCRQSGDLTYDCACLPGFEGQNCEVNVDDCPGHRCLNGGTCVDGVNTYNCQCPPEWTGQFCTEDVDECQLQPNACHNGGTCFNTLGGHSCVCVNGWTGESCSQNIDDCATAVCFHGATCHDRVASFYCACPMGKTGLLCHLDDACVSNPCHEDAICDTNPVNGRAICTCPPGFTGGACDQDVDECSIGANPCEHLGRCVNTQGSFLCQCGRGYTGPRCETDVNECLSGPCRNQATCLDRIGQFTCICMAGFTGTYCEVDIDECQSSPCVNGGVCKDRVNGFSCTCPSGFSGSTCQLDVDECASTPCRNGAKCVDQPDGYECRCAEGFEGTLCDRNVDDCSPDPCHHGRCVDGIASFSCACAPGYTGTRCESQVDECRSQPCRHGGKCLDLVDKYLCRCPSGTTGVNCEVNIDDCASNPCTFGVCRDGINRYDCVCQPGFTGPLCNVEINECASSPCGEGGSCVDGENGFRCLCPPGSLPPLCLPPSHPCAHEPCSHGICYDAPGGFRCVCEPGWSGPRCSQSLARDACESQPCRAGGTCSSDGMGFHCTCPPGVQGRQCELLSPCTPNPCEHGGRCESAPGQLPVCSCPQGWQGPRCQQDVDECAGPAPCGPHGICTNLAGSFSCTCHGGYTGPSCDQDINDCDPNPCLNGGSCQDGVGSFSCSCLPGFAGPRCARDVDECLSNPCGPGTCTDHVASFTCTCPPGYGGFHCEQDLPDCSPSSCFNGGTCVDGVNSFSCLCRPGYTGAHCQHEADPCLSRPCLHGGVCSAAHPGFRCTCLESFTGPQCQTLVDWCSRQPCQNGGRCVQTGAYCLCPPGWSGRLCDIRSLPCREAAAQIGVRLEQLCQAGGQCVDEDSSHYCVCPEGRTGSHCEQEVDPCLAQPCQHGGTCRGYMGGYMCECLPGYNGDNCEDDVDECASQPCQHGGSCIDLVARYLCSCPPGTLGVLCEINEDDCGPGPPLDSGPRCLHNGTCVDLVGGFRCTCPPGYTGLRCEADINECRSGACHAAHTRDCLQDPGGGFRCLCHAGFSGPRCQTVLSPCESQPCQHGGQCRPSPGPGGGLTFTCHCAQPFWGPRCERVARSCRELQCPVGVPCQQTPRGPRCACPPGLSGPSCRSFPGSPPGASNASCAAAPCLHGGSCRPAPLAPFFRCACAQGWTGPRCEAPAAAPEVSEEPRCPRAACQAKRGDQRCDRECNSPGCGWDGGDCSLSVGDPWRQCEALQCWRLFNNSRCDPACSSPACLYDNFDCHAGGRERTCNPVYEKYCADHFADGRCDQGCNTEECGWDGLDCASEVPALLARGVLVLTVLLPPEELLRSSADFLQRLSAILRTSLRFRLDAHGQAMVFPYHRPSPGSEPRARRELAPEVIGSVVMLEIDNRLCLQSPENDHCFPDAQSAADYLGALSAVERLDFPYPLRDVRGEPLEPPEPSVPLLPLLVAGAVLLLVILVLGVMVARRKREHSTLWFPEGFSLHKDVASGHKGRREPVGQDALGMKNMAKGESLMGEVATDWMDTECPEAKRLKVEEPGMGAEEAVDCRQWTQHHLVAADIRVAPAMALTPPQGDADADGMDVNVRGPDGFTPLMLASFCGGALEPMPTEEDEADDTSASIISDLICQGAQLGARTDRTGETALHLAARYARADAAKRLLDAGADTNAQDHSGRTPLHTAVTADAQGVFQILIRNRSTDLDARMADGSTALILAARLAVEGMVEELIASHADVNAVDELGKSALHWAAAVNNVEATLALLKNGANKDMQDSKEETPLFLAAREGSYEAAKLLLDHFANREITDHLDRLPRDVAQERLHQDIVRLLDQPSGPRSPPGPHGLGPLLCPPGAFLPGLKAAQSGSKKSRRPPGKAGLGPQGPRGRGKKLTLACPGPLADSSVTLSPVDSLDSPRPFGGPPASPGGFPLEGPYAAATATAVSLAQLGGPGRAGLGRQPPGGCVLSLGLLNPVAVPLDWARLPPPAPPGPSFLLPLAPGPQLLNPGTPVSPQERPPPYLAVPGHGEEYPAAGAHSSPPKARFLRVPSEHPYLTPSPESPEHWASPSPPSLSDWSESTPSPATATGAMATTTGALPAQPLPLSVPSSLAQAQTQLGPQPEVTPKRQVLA
Dickkopf-related protein 1 (Homo sapiens), sequence (O94907 whole entry, looked up): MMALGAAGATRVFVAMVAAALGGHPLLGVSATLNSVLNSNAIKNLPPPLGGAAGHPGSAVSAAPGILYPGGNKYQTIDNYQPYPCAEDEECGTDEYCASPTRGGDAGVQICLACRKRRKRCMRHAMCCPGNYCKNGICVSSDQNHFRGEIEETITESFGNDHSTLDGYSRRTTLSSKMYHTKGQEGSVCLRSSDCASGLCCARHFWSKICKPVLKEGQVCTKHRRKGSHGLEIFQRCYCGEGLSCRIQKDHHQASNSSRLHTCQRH

SMILES	composite z-score [1]	z-score [2]	z-score [3]	z-score [4]	composite z-score [5]	z-score [6]	composite z-score [7]	composite z-score [8]	composite z-score [9]	composite z-score [10]	composite z-score [11]	composite z-score [12]	composite z-score [13]	z-score [14]	composite z-score [15]	composite z-score [16]	composite z-score [17]	composite z-score [18]	composite z-score [19]	composite z-score [20]
CN1C(=O)C2C=CC(C(O)C3CC=CCC3)N(Nc3ccccc3)C2C1=O (stereo not given)	1.47	0.373 (inactive)	0.772 (inactive)	0.726 (inactive)	3.32	-0.623 (inactive)	0.344	0.584	1.06	0.112	1.09	0.642	0.533	1.2 (inactive)	0.989	0.879	1.07	1.45	1.06	1.3
C#CCCCON=C1C[C@@H](O)[C@@H](O)[C@@H]2[C@@H]3C(=O)N(Cc4ccc5c(c4)OCO5)C(=O)[C@@H]3CC[C@H]12	1.01	-0.216 (inactive)	0.518 (inactive)	-0.257 (inactive)	2.79	0.523 (inactive)	-0.0835	1.66	0.513	-0.02	0.419	-0.254	-0.463	-0.16 (inactive)	1.34	0.253	0.328	0.578	0.59	-0.345
O=C1OCC=C[C@H]2OC34C=CCN(Cc5ccccc5)C(=O)[C@H]3N(CCCCCO)C(=O)[C@@H]4[C@@H]12 (stereo not given in full)	-0.702	-0.524 (inactive)	-1.06 (inactive)	-0.368 (inactive)	1.06	2.33 (inactive)	0.0282	-1.5	-0.911	-0.358	1.41	-0.212	0.528	-1.45 (inactive)	-0.606	-0.447	-1.36	-0.647	-1.01	0.18
C=C(COC)/C(=C/C[C@H](OC(C)=O)c1ccc(OCCO)cc1)c1cnc2ccccc2c1	1.46	1.53 (inactive)	-1.49 (inactive)	1.09 (inactive)	1.05	1.12 (inactive)	0.0707	0.935	1.1	-0.0039	-0.407	0.231	-0.146	-1.48 (inactive)	0.741	0.844	0.716	1.46	0.766	1.8
COC(=O)C(CC#Cc1ccc2c(c1)[C@]1(C(=O)N2)[C@H](C(=O)N2CCCCCCC2)[C@H]2C(=O)O[C@H](c3ccccc3)[C@H](c3ccccc3)N2[C@@H]1c1ccc(O)cc1)C(=O)OC	-1.19	-0.428 (inactive)	0.0597 (inactive)	0.702 (inactive)	-0.573	0.904 (inactive)	-0.294	-0.805	-0.909	-0.221	0.465	-0.2	0.269	-0.751 (inactive)	-1.05	-1.63	-0.887	-0.635	-0.785	0.16
CCN1C(C)=C(C(=O)OC)[C@@H](c2ccccc2)N2C(=O)[C@@]3(C(=O)OC)O[C@@]12[C@@H]1C(=O)CCC[C@@H]13	1.12	0.352 (inactive)	-1.06 (inactive)	1.8 (inactive)	-0.323	0.0465 (inactive)	-0.243	1.57	0.135	0.0173	0.604	-0.786	-1.31	-0.814 (inactive)	0.903	0.8	0.648	1.06	1.85	1.01
CN(C)C(=O)[C@@]1(Cc2ccccc2N=[N+]=[N-])N=C(c2ccc(OCCCO)cc2)O[C@H]1c1ccccc1CN=[N+]=[N-]	1.56	-1.92 (inactive)	-1.62 (inactive)	1.62 (inactive)	3.57	0.859 (inactive)	0.839	1.35	1.06	0.355	1.68	1.22	1.3	-0.636 (inactive)	0.689	1.21	0.0256	0.482	0.4	0.676
Cc1ccc(S(=O)(=O)N[C@H]2COC(=O)CC=C[C@H](C)COC(=O)N[C@@H](C)C(=O)CC=C[C@@H]2C)cc1	0.67	-0.11 (inactive)	-0.784 (inactive)	0.978 (inactive)	-0.866	0.12 (inactive)	-0.215	1.18	0.354	0.0486	0.38	-0.589	-1.38	-0.381 (inactive)	0.588	0.604	0.831	1.4	2.08	0.283
COc1ccc([Si](C)(C)[C@H]2[C@H](CC(=O)N(CCO)Cc3ccccc3)O[C@@]3(C(=O)N(C)c4ccccc43)[C@@H]2C)cc1	1.31	-1.98 (inactive)	-1.24 (inactive)	-0.712 (inactive)	1.93	1.41 (inactive)	-0.186	1.72	1.11	-0.0987	0.624	-0.29	-0.519	-1.44 (inactive)	1.19	0.25	0.631	0.996	1.05	0.92
C=CC(=O)O[C@@H](Cc1ccccc1)[C@H]1C2C=CCCC=C2CN1Cc1cccc(Cl)c1 (stereo not given in full)	-2.25	-0.476 (inactive)	-2.23 (inactive)	-1.47 (inactive)	-0.469	2.01 (inactive)	-0.192	-0.551	-1.53	-0.189	-0.426	0.0657	0.502	-0.855 (inactive)	-0.281	-1.21	-0.506	-0.87	-0.143	1.11

Source: PubChem BioAssay
